# Data taken from PMC7862700, “An all-to-all approach to the identification of sequence-specific readers for epigenetic DNA modifications on cytosine”.
# How the values were obtained:
# Assay in all cases: DAPPL (digital affinity profiling via proximity ligation, sequencing); 10 mM Tris-HCl pH 7.5, 50 mM NaCl, 1 mM DTT, 4% glycerol, room temperature, 30 min; GST-TFs on glutathione beads, 16-mer random dsDNA library, 0.1% formaldehyde crosslink after washing; high values mean tight binding
# FLI1 = target: T1, FLI1 (Homo sapiens, UniProt Q01543 1-452); settings: protein: recombinant; tags: N-terminal GST; dsDNA, one strand shown
# T1 sequence: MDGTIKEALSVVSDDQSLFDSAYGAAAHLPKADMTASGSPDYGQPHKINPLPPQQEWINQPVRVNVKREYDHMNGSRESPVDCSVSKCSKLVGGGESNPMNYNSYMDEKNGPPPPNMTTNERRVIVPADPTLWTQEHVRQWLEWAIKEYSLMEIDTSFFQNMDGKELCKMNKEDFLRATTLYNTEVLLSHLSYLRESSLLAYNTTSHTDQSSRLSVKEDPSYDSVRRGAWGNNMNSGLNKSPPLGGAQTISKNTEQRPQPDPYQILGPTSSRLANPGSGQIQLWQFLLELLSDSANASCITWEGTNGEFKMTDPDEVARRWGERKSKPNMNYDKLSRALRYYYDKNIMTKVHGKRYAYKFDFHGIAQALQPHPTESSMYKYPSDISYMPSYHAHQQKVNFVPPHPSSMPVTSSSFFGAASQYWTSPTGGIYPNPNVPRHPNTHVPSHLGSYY
# Procedure, shortened: (§1)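 After expression in yeast as GST fusions, human transcription factors were bound to glutathione beads, DNA-barcoded and mixed with a tag-only sample. The pools were incubated with 200 nmole of a 16-mer random double-stranded DNA library in Tris/NaCl/DTT/glycerol buffer (30 min, room temperature), washed and crosslinked with 0.1% formaldehyde. Proximity ligation with BsaI/T4 ligase ran for 1 h at 37 °C, before PCR amplification and sequencing on an Illumina NextSeq500. Binding signal is a hexamer's read frequency for a factor divided by its frequency for the tag-only sample.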
# ELK1 = target: T2, ELK1 (Homo sapiens, UniProt P19419 1-428); settings: protein: recombinant; tags: N-terminal GST; dsDNA, one strand shown
# T2 sequence: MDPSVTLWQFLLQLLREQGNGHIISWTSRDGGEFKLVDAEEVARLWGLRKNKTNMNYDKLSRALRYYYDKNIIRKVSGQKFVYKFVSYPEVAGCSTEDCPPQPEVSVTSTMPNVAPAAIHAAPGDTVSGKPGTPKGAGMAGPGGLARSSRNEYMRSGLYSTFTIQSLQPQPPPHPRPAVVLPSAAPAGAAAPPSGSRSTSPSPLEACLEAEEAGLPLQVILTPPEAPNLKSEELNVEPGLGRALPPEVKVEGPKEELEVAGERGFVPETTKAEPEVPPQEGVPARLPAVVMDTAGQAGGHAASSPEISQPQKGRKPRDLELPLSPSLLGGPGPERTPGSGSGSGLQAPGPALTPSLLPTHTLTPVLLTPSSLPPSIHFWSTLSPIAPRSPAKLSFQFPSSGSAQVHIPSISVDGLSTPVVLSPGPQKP
# Procedure, shortened: as §1
# GABPA = target: T3, GABPA (Homo sapiens, UniProt Q06546 1-454); settings: protein: recombinant; tags: N-terminal GST; dsDNA, one strand shown
# T3 sequence: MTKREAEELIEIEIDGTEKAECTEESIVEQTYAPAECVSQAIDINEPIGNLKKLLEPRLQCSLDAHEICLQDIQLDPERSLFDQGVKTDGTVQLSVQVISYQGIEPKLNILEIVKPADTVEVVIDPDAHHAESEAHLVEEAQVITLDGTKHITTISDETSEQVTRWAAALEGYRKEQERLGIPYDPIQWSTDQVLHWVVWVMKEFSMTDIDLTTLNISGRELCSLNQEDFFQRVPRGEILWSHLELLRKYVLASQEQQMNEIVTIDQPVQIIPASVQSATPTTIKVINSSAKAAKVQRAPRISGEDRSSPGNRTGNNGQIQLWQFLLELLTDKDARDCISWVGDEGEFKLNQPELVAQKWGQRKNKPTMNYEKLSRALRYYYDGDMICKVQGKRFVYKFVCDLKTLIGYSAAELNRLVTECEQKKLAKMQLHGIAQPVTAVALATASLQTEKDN
# Procedure, shortened: as §1
# ERG = target: T4, ERG (Homo sapiens, UniProt P11308 1-479); settings: protein: recombinant; tags: N-terminal GST; dsDNA, one strand shown
# T4 sequence: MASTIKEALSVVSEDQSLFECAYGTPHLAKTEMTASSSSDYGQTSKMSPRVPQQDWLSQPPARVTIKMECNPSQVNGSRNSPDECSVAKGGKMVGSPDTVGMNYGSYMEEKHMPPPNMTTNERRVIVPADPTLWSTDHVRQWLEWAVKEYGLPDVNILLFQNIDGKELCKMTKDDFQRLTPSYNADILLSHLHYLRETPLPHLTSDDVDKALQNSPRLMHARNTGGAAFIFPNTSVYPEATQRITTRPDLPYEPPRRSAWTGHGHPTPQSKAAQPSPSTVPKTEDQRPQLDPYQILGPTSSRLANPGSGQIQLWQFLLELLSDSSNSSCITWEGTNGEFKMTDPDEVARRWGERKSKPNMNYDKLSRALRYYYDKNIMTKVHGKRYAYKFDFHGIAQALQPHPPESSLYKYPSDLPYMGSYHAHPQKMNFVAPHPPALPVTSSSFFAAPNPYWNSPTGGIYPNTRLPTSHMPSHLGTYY
# Procedure, shortened: as §1
# ELF1 = ELF1 (Homo sapiens, UniProt P32519 1-619); settings: protein: recombinant; tags: N-terminal GST; dsDNA, one strand shown
# Chain of ELF1 (P32519 whole entry): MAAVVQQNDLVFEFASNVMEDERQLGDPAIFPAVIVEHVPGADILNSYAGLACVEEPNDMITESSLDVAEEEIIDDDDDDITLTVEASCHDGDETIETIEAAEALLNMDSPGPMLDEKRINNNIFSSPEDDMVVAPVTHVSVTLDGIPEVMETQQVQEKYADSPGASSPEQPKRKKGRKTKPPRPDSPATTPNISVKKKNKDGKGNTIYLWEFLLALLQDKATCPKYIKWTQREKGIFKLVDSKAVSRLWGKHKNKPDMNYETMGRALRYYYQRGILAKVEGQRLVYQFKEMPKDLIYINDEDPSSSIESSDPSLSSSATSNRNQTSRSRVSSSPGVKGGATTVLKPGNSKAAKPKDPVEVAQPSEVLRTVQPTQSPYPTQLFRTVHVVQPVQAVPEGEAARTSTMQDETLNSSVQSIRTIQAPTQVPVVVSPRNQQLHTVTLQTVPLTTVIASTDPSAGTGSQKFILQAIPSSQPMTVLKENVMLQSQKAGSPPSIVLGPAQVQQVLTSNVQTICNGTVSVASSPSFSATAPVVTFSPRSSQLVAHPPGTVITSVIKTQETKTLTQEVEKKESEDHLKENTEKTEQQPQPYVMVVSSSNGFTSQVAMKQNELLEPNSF
# Procedure, shortened: as §1
# EHF = target: T5, EHF (Homo sapiens, UniProt Q9NZC4 1-300); settings: protein: recombinant; tags: N-terminal GST; dsDNA, one strand shown
# T5 sequence: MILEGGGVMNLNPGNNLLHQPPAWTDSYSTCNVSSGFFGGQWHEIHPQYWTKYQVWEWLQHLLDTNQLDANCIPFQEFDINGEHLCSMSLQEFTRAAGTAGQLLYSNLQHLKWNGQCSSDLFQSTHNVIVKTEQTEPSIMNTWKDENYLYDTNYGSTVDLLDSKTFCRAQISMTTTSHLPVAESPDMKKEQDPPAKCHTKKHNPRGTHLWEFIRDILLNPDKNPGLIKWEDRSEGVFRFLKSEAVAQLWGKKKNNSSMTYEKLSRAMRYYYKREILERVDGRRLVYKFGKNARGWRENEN
# Procedure, shortened: as §1
# SPI1 = SPI1 (Homo sapiens, UniProt P17947 1-270); settings: protein: recombinant; tags: N-terminal GST; dsDNA, one strand shown
# Procedure, shortened: as §1
# SPIB = SPIB (Homo sapiens, UniProt Q01892 1-262); settings: protein: recombinant; tags: N-terminal GST; dsDNA, one strand shown
# Chain of SPIB (Q01892 whole entry): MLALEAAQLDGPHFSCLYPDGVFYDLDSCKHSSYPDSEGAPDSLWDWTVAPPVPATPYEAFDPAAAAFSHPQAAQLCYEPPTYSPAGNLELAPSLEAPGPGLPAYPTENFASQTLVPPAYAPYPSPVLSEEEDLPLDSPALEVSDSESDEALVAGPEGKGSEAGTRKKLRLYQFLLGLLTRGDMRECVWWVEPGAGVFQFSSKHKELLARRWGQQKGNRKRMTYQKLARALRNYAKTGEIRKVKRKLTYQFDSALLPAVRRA
# Procedure, shortened: as §1
# ELK3 = target: T6, ELK3 (Homo sapiens, UniProt P41970 1-407); settings: protein: recombinant; tags: N-terminal GST; dsDNA, one strand shown
# T6 sequence: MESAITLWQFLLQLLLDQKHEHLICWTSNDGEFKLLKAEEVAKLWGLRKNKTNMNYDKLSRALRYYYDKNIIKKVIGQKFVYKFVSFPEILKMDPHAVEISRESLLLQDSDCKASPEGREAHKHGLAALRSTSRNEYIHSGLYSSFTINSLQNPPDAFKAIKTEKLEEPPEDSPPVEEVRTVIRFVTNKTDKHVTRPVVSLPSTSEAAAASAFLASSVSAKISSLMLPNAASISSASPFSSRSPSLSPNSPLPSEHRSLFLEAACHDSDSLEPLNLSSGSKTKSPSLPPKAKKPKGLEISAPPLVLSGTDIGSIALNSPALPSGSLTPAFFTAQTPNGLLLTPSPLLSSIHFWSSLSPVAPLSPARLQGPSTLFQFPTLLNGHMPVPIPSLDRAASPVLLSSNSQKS
# Procedure, shortened: as §1
# FEV = target: T7, FEV (Homo sapiens, UniProt Q99581 1-238); settings: protein: recombinant; tags: N-terminal GST; dsDNA, one strand shown
# T7 sequence: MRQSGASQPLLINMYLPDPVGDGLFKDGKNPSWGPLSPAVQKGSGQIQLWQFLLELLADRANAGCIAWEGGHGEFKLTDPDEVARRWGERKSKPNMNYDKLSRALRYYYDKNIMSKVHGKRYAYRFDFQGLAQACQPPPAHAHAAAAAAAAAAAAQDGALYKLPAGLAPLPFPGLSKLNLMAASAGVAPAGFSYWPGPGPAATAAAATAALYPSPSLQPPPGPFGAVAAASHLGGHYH
# Procedure, shortened: as §1
# ETV5 = ETV5 (Homo sapiens, UniProt P41161 1-510); settings: protein: recombinant; tags: N-terminal GST; dsDNA, one strand shown
# Chain of ETV5 (P41161 whole entry): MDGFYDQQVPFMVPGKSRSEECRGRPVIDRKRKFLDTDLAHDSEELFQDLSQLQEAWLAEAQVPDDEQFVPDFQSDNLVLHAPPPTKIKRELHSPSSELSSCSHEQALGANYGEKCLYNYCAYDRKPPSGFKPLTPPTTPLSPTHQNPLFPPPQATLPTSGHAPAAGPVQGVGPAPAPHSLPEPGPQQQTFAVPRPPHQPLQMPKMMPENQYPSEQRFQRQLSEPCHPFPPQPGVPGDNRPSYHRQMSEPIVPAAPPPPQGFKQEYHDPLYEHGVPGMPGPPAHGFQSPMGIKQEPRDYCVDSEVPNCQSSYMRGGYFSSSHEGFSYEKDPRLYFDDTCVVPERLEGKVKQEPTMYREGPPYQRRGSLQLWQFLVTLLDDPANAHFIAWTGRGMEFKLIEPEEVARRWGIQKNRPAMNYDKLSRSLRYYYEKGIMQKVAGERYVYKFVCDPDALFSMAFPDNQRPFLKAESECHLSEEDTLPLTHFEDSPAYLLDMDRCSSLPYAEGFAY
# Procedure, shortened: as §1
# HSF1 = HSF1 (Homo sapiens, UniProt Q00613 1-529); settings: protein: recombinant; tags: N-terminal GST; chain copies: 3; dsDNA, one strand shown
# Chain of HSF1 (Q00613 whole entry): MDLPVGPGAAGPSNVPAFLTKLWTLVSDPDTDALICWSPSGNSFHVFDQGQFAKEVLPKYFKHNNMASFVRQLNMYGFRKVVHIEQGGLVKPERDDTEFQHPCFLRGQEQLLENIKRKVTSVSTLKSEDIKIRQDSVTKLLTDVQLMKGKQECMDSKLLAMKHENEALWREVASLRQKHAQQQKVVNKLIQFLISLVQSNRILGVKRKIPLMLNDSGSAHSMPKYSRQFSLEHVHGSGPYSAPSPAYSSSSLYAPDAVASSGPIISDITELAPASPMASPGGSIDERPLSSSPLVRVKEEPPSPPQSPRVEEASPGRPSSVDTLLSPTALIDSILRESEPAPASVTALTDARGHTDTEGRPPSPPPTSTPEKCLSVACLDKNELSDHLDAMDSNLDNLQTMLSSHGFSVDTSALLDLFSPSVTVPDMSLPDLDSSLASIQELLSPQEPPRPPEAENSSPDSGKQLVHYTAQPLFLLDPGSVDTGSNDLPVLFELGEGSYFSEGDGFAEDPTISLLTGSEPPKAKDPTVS
# Procedure, shortened: as §1
# SPIC = target: T8, SPIC (Homo sapiens, UniProt Q8N5J4 1-248); settings: protein: recombinant; tags: N-terminal GST; dsDNA, one strand shown
# T8 sequence: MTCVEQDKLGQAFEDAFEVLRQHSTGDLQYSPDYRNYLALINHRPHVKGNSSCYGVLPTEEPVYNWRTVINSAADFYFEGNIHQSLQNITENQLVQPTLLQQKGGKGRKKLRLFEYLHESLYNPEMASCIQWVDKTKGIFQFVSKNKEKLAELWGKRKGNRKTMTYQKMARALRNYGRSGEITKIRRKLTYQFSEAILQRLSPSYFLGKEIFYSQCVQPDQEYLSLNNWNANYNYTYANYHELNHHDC
# Procedure, shortened: as §1
# ELF4 = ELF4 (Homo sapiens, UniProt Q99607 1-663); settings: protein: recombinant; tags: N-terminal GST; dsDNA, one strand shown
# Chain of ELF4 (Q99607 whole entry): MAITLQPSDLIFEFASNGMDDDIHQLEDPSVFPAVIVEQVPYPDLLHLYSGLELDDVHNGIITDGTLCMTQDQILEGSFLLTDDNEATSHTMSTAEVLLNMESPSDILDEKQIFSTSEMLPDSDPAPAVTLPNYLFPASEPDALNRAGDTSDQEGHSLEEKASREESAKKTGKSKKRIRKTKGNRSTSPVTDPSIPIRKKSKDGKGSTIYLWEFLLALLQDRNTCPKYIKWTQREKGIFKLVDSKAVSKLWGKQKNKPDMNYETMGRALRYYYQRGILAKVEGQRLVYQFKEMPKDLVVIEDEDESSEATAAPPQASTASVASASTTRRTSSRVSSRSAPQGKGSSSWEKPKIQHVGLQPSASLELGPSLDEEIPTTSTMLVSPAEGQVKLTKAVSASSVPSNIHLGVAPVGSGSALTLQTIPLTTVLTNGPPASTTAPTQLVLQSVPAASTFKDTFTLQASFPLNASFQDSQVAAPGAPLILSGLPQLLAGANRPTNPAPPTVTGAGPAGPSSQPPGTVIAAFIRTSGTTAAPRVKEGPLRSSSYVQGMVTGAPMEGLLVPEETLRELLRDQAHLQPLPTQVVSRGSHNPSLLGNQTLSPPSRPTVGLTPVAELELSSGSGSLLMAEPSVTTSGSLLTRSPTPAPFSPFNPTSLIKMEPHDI
# Procedure, shortened: as §1
# ELK4 = target: T9, ELK4 (Homo sapiens, UniProt P28324-2 1-405); settings: protein: recombinant; tags: N-terminal GST; dsDNA, one strand shown
# T9 sequence: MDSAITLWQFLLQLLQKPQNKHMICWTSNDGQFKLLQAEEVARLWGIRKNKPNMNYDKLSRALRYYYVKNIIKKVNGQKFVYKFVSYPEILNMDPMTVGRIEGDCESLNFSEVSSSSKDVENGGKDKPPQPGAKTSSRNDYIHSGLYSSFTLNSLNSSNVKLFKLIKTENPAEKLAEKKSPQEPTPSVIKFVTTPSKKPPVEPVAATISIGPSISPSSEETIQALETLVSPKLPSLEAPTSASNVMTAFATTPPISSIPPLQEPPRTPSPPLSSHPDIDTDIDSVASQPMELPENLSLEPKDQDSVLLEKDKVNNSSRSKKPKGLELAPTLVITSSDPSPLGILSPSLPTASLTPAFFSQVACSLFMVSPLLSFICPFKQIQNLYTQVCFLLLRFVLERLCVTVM
# Procedure, shortened: as §1
# ETV2 = target: T10, ETV2 (Homo sapiens, UniProt O00321 1-342); settings: protein: recombinant; tags: N-terminal GST; dsDNA, one strand shown
# T10 sequence: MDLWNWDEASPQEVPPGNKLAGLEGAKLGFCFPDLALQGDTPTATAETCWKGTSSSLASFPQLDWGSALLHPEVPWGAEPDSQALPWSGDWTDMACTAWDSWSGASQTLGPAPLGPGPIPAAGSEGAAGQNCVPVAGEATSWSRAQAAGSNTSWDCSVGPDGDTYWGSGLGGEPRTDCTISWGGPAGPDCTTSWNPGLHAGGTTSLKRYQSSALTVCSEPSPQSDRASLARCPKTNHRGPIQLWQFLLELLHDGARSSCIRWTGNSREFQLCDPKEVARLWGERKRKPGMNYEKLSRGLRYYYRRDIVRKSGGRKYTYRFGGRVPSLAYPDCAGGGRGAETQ
# Procedure, shortened: as §1
# ELF3 = target: T11, ELF3 (Homo sapiens, UniProt P78545 1-371); settings: protein: recombinant; tags: N-terminal GST; dsDNA, one strand shown
# T11 sequence: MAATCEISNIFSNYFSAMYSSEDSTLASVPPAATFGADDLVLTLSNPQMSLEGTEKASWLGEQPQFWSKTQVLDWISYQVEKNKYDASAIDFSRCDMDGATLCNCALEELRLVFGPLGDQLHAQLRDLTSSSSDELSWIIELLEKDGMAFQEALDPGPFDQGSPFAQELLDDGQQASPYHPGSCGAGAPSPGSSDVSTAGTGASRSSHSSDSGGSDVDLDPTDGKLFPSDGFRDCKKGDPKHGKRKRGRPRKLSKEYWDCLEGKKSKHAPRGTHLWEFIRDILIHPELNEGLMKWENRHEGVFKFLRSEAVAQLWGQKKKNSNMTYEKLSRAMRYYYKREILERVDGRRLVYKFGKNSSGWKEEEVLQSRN
# Procedure, shortened: as §1
# ETV1 = ETV1 (Homo sapiens, UniProt P50549 1-477); settings: protein: recombinant; tags: N-terminal GST; dsDNA, one strand shown
# Chain of ETV1 (P50549 whole entry): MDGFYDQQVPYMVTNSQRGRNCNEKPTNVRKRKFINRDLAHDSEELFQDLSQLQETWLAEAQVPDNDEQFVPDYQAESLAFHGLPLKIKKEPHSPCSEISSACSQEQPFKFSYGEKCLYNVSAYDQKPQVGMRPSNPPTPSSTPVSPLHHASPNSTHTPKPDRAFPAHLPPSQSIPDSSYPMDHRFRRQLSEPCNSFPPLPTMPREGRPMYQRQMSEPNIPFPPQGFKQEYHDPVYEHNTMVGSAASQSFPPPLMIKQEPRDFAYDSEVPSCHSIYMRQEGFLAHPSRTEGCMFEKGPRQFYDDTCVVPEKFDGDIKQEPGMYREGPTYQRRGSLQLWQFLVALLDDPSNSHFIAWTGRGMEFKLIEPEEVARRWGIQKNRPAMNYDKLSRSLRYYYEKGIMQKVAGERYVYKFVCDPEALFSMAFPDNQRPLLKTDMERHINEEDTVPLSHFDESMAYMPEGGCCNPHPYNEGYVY
# Procedure, shortened: as §1
sequence,measurement,setting,value
CCGTAC,binding signal,FLI1,"1.39 fold enrichment (6-mer frequency, TF over GST control)"
same,binding signal,ELK1,"1.25 fold enrichment (6-mer frequency, TF over GST control)"
same,binding signal,GABPA,"1.33 fold enrichment (6-mer frequency, TF over GST control)"
same,binding signal,ERG,"1.3 fold enrichment (6-mer frequency, TF over GST control)"
same,binding signal,ELF1,"1.45 fold enrichment (6-mer frequency, TF over GST control)"
same,binding signal,EHF,"1.33 fold enrichment (6-mer frequency, TF over GST control)"
same,binding signal,SPI1,"1.22 fold enrichment (6-mer frequency, TF over GST control)"
same,binding signal,SPIB,"1.15 fold enrichment (6-mer frequency, TF over GST control)"
same,binding signal,ELK3,"1.28 fold enrichment (6-mer frequency, TF over GST control)"
same,binding signal,FEV,"1.24 fold enrichment (6-mer frequency, TF over GST control)"
same,binding signal,ETV5,"1.33 fold enrichment (6-mer frequency, TF over GST control)"
same,binding signal,HSF1,"1.06 fold enrichment (6-mer frequency, TF over GST control)"
same,binding signal,SPIC,"1.18 fold enrichment (6-mer frequency, TF over GST control)"
same,binding signal,ELF4,"1.26 fold enrichment (6-mer frequency, TF over GST control)"
same,binding signal,ELK4,"1.36 fold enrichment (6-mer frequency, TF over GST control)"
same,binding signal,ETV2,"1.42 fold enrichment (6-mer frequency, TF over GST control)"
same,binding signal,ELF3,"1.33 fold enrichment (6-mer frequency, TF over GST control)"
same,binding signal,ETV1,"1.34 fold enrichment (6-mer frequency, TF over GST control)"
